The source of these data is PubChem BioAssay (NCATS).

Molecules are shown by their SMILES. Results filed as inconclusive are left out. A call without a number means that no potency is given here. Activity calls are given as the source filed them. Calls follow the shape of the dose curve; as a rule, active = well fitted cell-killing curve with a large enough effect; inconclusive = small, poorly fitted or top-dose-only effect, or effect the other way; inactive = no such curve, though single readings can be large or run the other way.
Potency is read from the fitted curve at half-maximal effect.

The test in a line: Quantitative High-Throughput drug screen in 47 multiple myeloma cell lines against the NCATS MIPE library collection: FR4_PLB cell viability assay (AID 1918924; also: nearly all actives have a fitted effect of over 35% in size). Particulars: FR4_PLB myeloma cells viability, CellTiter-Glo ATP, 48 h; series mostly up to 45.8 µM. The method, boiled down: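 Myeloma cell lines, 500 cells per well, exposed to MIPE 4.0 library compounds for 48 h at 37C, 5% CO2. Viability from ATP by CellTiter-Glo luminescence; normalised to DMSO (100%) and media-only (0%) wells.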
Take `Cn1cc(C=C2C(=O)Nc3cccnc32)c2ccccc21`: the Potency result was “inactive”.
Under `CC(C)OC(=O)CCCC=CC[C@@H]1[C@H](C=C[C@@H](O)COc2cccc(C(F)(F)F)c2)[C@H](O)C[C@@H]1O` stands 29.6 µM (active); under `CN(C)CCC=C1c2ccccc2COc2ccc(CC(=O)O)cc21`, “inactive”; under `N[C@H](CSC(c1ccccc1)(c1ccccc1)c1ccccc1)C(=O)O`, 5.26 µM (active).
Turning to `CC=CC(=O)N(CC)c1ccccc1C`, the Potency entry was “inactive”.
Regarding `N#CC(=C(N)Sc1ccccc1N)C(C#N)=C(N)Sc1ccccc1N`, the Potency is 7.43 µM (active).
With `CC1(C)CCC[C@@]2(C)[C@@H]1CC[C@@]1(C)OC(=O)C[C@H]21`, the Potency is 14.8 µM (active).
Under `CCc1ccc(C=C2SC(=S)NC2=O)cc1` stands “inactive”; under `C[C@]12CC[C@@H]3c4ccc(O)cc4CC[C@H]3[C@H]1C[C@@H](O)[C@H]2O`, “inactive”.
For `Cc1ccc(F)c(NC(=O)Nc2ccc(-c3cccc4[nH]nc(N)c34)cc2)c1`, the Potency was 14.8 µM (active).
On to `NC[C@@H]1O[C@@H](O[C@H]2[C@@H](O)[C@H](O[C@@H]3[C@@H](O)[C@@H](N)C[C@H](N)[C@H]3O[C@H]3O[C@H](CN)[C@@H](O)[C@@H](O)[C@H]3N)O[C@H]2CO)[C@H](N)[C@@H](O)[C@@H]1O`, for which the Potency result is “inactive”.
Under `CCOC(=O)O[C@]1(C(=O)OCCl)CC[C@@H]2[C@H]3CCC4=CC(=O)C=C[C@]4(C)[C@@H]3[C@@H](O)C[C@@]21C` stands “inactive”; under `O=C1NC(=O)C(=Cc2cccc(C(F)(F)F)c2)S1`, “inactive”; under `O=c1ccn([C@@H]2O[C@H](CO)[C@H](O)[C@H]2O)c(=O)[nH]1`, “inactive”.
Next, `CCc1ccc(OCc2ccccc2C(=O)Nc2ccc3nc(C)cc(N)c3c2)cc1`: 8.33 µM (active); `CC=CC[C@@H](C)C(=O)[C@H]1C(=O)N[C@@H](C(C)C)C(=O)N(C)CC(=O)N(C)[C@@H](CC(C)C)C(=O)N[C@@H](C(C)C)C(=O)N(C)[C@@H](CC(C)C)C(=O)N[C@@H](C)C(=O)N[C@H](C)C(=O)N(C)[C@@H](CC(C)C)C(=O)N(C)[C@@H](CC(C)C)C(=O)N(C)[C@@H](C(C)C)C(=O)N1C`: 23.5 µM (active); `OC[C@H]1O[C@@H](Oc2cc(O)cc(C=Cc3ccc(O)cc3)c2)[C@H](O)[C@@H](O)[C@H]1O`: “inactive”.
On to `CCCCCCCCCCCC1=C(O)C(=O)C=C(O)C1=O`, for which the Potency is 20.9 µM (active).
Under `O=C1c2c(O)cc(O)cc2O[C@H](c2cc(O)c(O)c(O)c2)[C@H]1O` stands 26.4 µM (active); under `C[C@@H]1CCN(C(=O)CC#N)C[C@H]1N(C)c1ncnc2[nH]ccc12`, “inactive”.
Consider `N[C@@]1(C(=O)O)CS(=O)(=O)[C@H]2[C@H](C(=O)O)[C@H]21`, for which the Potency result was “inactive”.
Turning to `NC1CCC(Nc2nc(Nc3ccc(C(=O)N4CCCCC4)cc3)c3ncn(-c4cccc(F)c4)c3n2)CC1` (configuration not stated), the Potency entry was “inactive”.
Consider `CC[C@H]1OC(=O)[C@H](C)[C@@H](O[C@H]2C[C@@](C)(OC)[C@@H](O)[C@H](C)O2)[C@H](C)[C@@H](O[C@@H]2O[C@H](C)C[C@H](N(C)C)[C@@H]2O)[C@](C)(O)C[C@@H](C)CN(C)[C@H](C)[C@@H](O)[C@]1(C)O`, for which the Potency result was “inactive”.
As to `CC[C@@]1(O)C[C@H](O[C@H]2C[C@H](N(C)C)[C@H](O[C@H]3C[C@H](O)[C@H](O[C@H]4CCC(=O)[C@H](C)O4)[C@H](C)O3)[C@H](C)O2)c2c(cc3c(c2O)C(=O)c2c(O)cccc2C3=O)[C@@H]1C(=O)OC`, the Potency is 0.332 µM (active).
With `Cc1c(O)cccc1C(=O)N[C@@H](CSc1ccccc1)[C@H](O)CN1C[C@H]2CCCC[C@@H]2C[C@@H]1C(=O)NC(C)(C)C`, the Potency is 26.4 µM (active).
Under `O=c1c(-c2ccc(O)cc2)coc2cc(O[C@@H]3O[C@H](CO)[C@H](O)[C@H](O)[C@H]3O)ccc12` stands “inactive”.
Next, `CN(C)c1cc(NC(=O)CNC(C)(C)C)c(O)c2c1C[C@@H]1C[C@H]3[C@H](N(C)C)C(=O)C(C(N)=O)=C(O)[C@@]3(O)C(=O)C1=C2O`: “inactive”.
For the molecule `Cc1[nH]c(C=C2C(=O)Nc3ccc(S(=O)(=O)Cc4c(Cl)cccc4Cl)cc32)c(C)c1C(=O)N1CCC[C@H]1CN1CCCC1`, the Potency is 23.5 µM (active).
Consider `OC[C@H]1O[C@@H](n2cnc3c2NC=NC[C@@H]3O)C[C@H]1O`, for which the Potency entry was “inactive”.
Under `CC1(C)O[C@H]2C[C@@H]3[C@H]4CCC5=CC(=O)C=C[C@]5(C)[C@@]4(F)[C@@H](O)C[C@]3(C)[C@]2(C(=O)CO)O1` stands “inactive”; under `Cc1nnc(C(C)C)n1C1C[C@H]2CC[C@@H](C1)N2CC[C@H](NC(=O)C1CCC(F)(F)CC1)c1ccccc1` (some centres not stated), “inactive”; under `CC1(C)S[C@H]2[C@H](NC(=O)[C@@H](N)c3ccc(O)cc3)C(=O)N2[C@@H]1C(=O)O`, “inactive”.
Next, `O=C(NOCC(O)CO)c1cc(Br)c(F)c(F)c1Nc1ccc(I)cc1F` (configuration not stated): “inactive”; `O=C(CCc1ccc(O)cc1)c1c(O)cc(O)cc1O[C@@H]1O[C@H](CO)[C@H](O)[C@H](O)[C@H]1O`: “inactive”; `C[N+](C)(C)CC(=O)O`: “inactive”.
Under `CO[C@H]1C=CC=C(C)C(=O)NC2=CC(=O)C(NCCN(C)C)=C(C[C@@H](C)C[C@H](OC)[C@@H](O)[C@@H](C)C=C(C)[C@@H]1OC(N)=O)C2=O` stands 0.166 µM (active).
In the case of `CCN(CC)CCOc1ccc(C(=C(Cl)c2ccccc2)c2ccccc2)cc1`, the Potency result is “inactive”.
